The source made the active and inactive calls. The calls were made as follows: active = hit-call score of the fitted dose curve at least 0.9, where 1 is the maximum; inconclusive = response in the unintended direction; inactive = score below 0.9.
What follows are molecules tested against Estrogen receptor (Homo sapiens) (UniProt P03372) (assay: OT_ER_ERaERa_1440: Odyssey Thera (OT) 24-hour HEK293T Protein-Complementation Assay for Estrogen Receptor-alpha/-alpha Homodimer (AID 2283349);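 also: hits raise fluorescence above DMSO for agonists and antagonists alike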).
Sequence of Estrogen receptor (Homo sapiens) (P03372 whole entry, looked up, the tested form may be a part): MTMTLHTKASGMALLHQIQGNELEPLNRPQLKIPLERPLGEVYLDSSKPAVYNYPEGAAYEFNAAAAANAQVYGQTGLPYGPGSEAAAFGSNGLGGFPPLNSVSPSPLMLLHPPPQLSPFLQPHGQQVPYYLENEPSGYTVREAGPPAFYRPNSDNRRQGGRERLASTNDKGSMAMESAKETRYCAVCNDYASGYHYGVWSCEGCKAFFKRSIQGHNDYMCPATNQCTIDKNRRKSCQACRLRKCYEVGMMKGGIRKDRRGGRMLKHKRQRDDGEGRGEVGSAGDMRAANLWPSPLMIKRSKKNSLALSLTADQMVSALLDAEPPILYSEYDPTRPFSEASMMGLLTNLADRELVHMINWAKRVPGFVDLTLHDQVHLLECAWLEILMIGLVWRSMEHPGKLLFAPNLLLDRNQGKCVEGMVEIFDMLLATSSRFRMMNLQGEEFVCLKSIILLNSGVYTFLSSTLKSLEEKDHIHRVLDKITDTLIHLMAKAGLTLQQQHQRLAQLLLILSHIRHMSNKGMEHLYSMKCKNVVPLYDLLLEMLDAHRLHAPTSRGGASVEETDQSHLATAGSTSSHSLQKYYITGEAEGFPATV
Method: OT_ER_ERaERa_1440 is a cell-based assay that uses HEK293T, a human kidney cell line, with measurements taken at 24 hours after chemical dosing in a 384-well plate.OT_ER_ERaERa_1440 is one of one assay component(s) measured or calculated from the OT_ER_ERaERa_1440 assay. It is designed to make measurements of protein fragment complementation, a form of binding reporter, as detected with fluorescence intensity signals by Protein-fragment Complementation technology.Data from the assay component OT_ER_ERaERa_1440 was analyzed into 1 assay endpoint. This assay endpoint, OT_ER_ERaERa_1440, was analyzed in the positive analysis fitting direction relative to DMSO as the negative control and baseline of activity. Using a type of binding reporter, measures of receptor for gain-of-signal activity can be used to understand the binding at the pathway-level as they relate to the gene ESR1. Furthermore, this assay endpoint can be referred to as a primary readout, because the performed assay has only produced 1 assay endpoint. To generalize the intended target to other relatable targets, this assay endpoint is annotated to the nuclear receptor intended target family, where the subfamily is steroidal.
Protein-fragment complementation assay, or PCA, is a method for the identification and quantification of protein-protein interactions. In the PCA, the proteins of interest ("bait" and "prey") are each covalently linked to fragments of a third protein (e.g. DHFR, which acts as a "reporter"). Interaction between the bait and the prey proteins brings the fragments of the reporter protein in close proximity to allow them to form a functional reporter protein whose activity can be measured. The OT ER alpha / ER alpha assay is a homodimer PCA of the ligand binding domain (amino acids 310-547) of human ER alpha stably expressed in HEK293T cells. […] Fluorescent signal in the basal state of the assay is very low and is primarily punctuate and cytoplasmic. Modulation of this assay is quantified as an increase in mean fluorescence intensity in the nucleus (for agonists) or in the nucleus and cytoplasm (antagonists) relative to vehicle controls, and can be quantified on a high content imaging device or a laser scanning cytometer. The latter instrument is favored for this assay because of the rapid mode of data acquisition, the ability to acquire data from the entire cell population in a well (as opposed to a fraction of the well on the high content devices) and the larger dynamic range typically achieved with this instrument. To assess sensitivity of the ER alpha/ER alpha LBD assay to ligand, cells were treated with the ER agonist 17 beta-estradiol (E2) in 10-point concentration- response format for 24 hours and monitored response on a laser scanning plate cytometer (Acumen eX3; TTP Lab Tech).

Row | Structure (SMILES) | outcome | AC50
1 | CC1(C)C(C(=O)OC(C#N)c2cccc(Oc3ccccc3)c2)C1(C)C (stereo not given) | inactive | 
2 | CC(C)Oc1cccc(NC(=O)c2ccccc2C(F)(F)F)c1 | inactive | 
3 | O=C1C2CC=CCC2C(=O)N1SC(Cl)(Cl)Cl (stereo not given) | inactive | 
4 | CC1(C)CCC(=Cc2ccc(Cl)cc2)C1(O)Cn1cncn1 (stereo not given) | inactive | 
5 | CC1(C)C(C=C(Cl)Cl)C1C(=O)OC(C#N)c1cccc(Oc2ccccc2)c1 (stereo not given) | inactive | 
6 | N#CN=C1SCCN1Cc1ccc(Cl)nc1 | inactive | 
7 | O=C(O)c1c(Cl)ccc2cc(Cl)cnc12 | inactive | 
8 | COC(=O)N(C(=O)N1CO[C@@]2(C(=O)OC)Cc3cc(Cl)ccc3C2=N1)c1ccc(OC(F)(F)F)cc1 | inactive | 
9 | Nc1c(Cl)c(Cl)nc(C(=O)O)c1Cl | inactive | 
10 | CCCCC(C#N)(Cn1cncn1)c1ccc(Cl)cc1 (stereo not given) | inactive | 
11 | CS(=O)(=O)c1cc(C(F)(F)F)ccc1C(=O)c1cnoc1C1CC1 | inactive | 
12 | C=C(C)CN(CC)c1c([N+](=O)[O-])cc(C(F)(F)F)cc1[N+](=O)[O-] | inactive | 
13 | Cc1ccc(N=CN(C)C=Nc2ccc(C)cc2C)c(C)c1 | inactive | 
14 | CC(C)(C)C(=O)C(Oc1ccc(Cl)cc1)n1cncn1 (stereo not given) | inactive | 
15 | CCSC(=O)N1CCCCCC1 | inactive | 
16 | CC(C)=CC1C(C(=O)OCc2coc(Cc3ccccc3)c2)C1(C)C (stereo not given) | inactive | 
17 | CCNC(=O)NC(=O)C(C#N)=NOC | inactive | 
18 | COc1ccc(-c2ccccc2)cc1NNC(=O)OC(C)C | inactive | 
19 | Clc1nc(Cl)nc(Nc2ccccc2Cl)n1 | inactive | 
20 | COP(=S)(OC)SCn1nnc2ccccc2c1=O | inactive | 

Row | Structure (SMILES) | outcome | AC50
21 | CCN(CC)c1nc(C)cc(OP(=S)(OC)OC)n1 | inactive | 
22 | CC(C)C1(C)N=C(c2ncccc2C(=O)O)NC1=O (stereo not given) | inactive | 
23 | Nc1c(Cl)c(F)nc(OCC(=O)O)c1Cl | inactive | 
24 | CC(C)N1C(=O)c2ccccc2NS1(=O)=O | inactive | 
25 | CS(=O)(=O)c1ccc(C(=O)C2C(=O)CCCC2=O)c([N+](=O)[O-])c1 | inactive | 
26 | CCN(CC)C(=O)C(C)Oc1cccc2ccccc12 (stereo not given) | inactive | 
27 | O=c1n(Cl)c(=O)n(Cl)c(=O)n1Cl | inactive | 
28 | CSC(=O)c1c(C(F)F)nc(C(F)(F)F)c(C(=O)SC)c1CC(C)C |  | 47.1 µM (active)
29 | Cc1c(COC(=O)[C@@H]2[C@H](/C=C(\Cl)C(F)(F)F)C2(C)C)cccc1-c1ccccc1 | inactive | 
30 | CCC(C)n1c(=O)[nH]c(C)c(Br)c1=O (stereo not given) | inactive | 
31 | CC(C)N1C(=O)N(c2ccccc2)CSC1=NC(C)(C)C | inactive | 
32 | COc1cc(Cl)c(OC)cc1Cl | inactive | 
33 | CCCCOCN(C(=O)CCl)c1c(CC)cccc1CC | inactive | 
34 | COC(=O)NC(=S)Nc1ccccc1NC(=S)NC(=O)OC | inactive | 
35 | COC(=O)NS(=O)(=O)c1ccc(N)cc1 | inactive | 
36 | CNC(=O)N(C)c1nnc(C(C)(C)C)s1 | inactive | 
37 | COP(=S)(OC)Oc1ccc([N+](=O)[O-])c(C)c1 | inactive | 
38 | COCC(C)N(C(=O)CCl)c1c(C)csc1C (stereo not given) | inactive | 
39 | CCCC(=NOCC)C1=C(O)CC(CC(C)SCC)CC1=O (stereo not given) | inactive | 
40 | N#Cc1c[nH]cc1-c1cccc2c1OC(F)(F)O2 |  | 31 µM (active)

Source: PubChem BioAssay (EPA / NIEHS)
